According to PubChem BioAssay AID1490 (National Center for Advancing Translational Sciences (NCATS), 2009):
In all, about 310,000 compounds went through this assay and about 11,000 (3.5%) were called active. About 4% were inconclusive and are not listed. This is one part of a sample in which actives are shown more often than they occur. The call rests on the fitted dose curve; in most records, active means well fitted inhibition curve with a large enough effect; inconclusive means small, poorly fitted or top-dose-only effect, or another doubt; inactive means no such curve, though single readings can be large or run the other way.

Molecular target: 4'-phosphopantetheinyl transferase ffp (Bacillus subtilis) (UniProt Q9F4F7)
Assay: qHTS Assay for Inhibitors of Bacillus subtilis Sfp phosphopantetheinyl transferase (PPTase);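 further: the enzyme is Sfp with the accession as filed and its product quenches rhodamine fluorescence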;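 on largest response in the series, negative = inhibition: 0% = enzyme reaction without inhibitor and -100% = no enzyme wells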
Conditions: Biochemical Sfp PPTase activity
Source text: Assay Submitter: Michael Burkart, University of California, San Diego
Screening Center PI: Austin, C.P.
Screening Center: NIH Chemical Genomics Center [NCGC]
The covalent attachment of a phosphopantetheinyl (4'-PP) arm to a variety of synthases and other proteins is a key posttranslational protein modification. The 4'-PP is installed on the proteins post-translationally from coenzyme A (CoA) on a conserved serine residue by action of phosphopantetheinyl transferase (PPTase) enzymes. Phosphopantetheinylation is essential for synthase activity, and removal of the PPTase gene precludes natural product synthesis in microorganisms, or in the case of fatty acid biosynthesis, renders the organism unviable. PPTase enzymes belong to a distinct structural superfamily. Within bacteria, these enzymes are grouped into two classes based upon primary structure, the AcpS-Type and Sfp-Type PPTases.
Sfp-type PPTases, corresponding to an activator of surfactin production in Bacillus subtilis, are responsible for modifying type I polyketide and nonribosomal peptide synthases of prokaryotes. Sfp-type PPTases are responsible for the activation of a variety of pathogen-associated virulence factors. Among these compounds are toxins such as mycolactone from Mycobacterium ulcerans, siderophores such as vibriobactin from Vibrio cholerae or mycobactin from Mycobacterium tuberculosis, as well as the mycolic acids which form the waxy cell wall of Mycobacteria. The biosyntheses of these natural products are considered attractive targets for drug design.
In search of small molecule Sfp-PPTase inhibitors, a fluorescence quenching assay was developed for detection of Bacillus subtilis Sfp-PPTase enzymatic activity in a miniaturized high-throughput format. The consensus ybbr acceptor peptide […] was N-terminally labeled with Black Hole Quencher-2 (BHQ-2) and used in combination with rhodamine-labeled coenzyme A as a co-substrate.
Inhibition of Sfp-PPTase was detected by recording the fluorescence intensity change over a 30-minute reaction period at a 525 nm excitation and 598 nm emission. Reagents were supplied by Michael Burkart and Timothy Foley, University of California at San Diego.
This BioAssay deposition is for validation of the developed Sfp-PPtase assay.
Assay Buffer: 50 mM Hepes-Na pH 7.6, 10 mM MgCl2, 0.01% Nonidet P-40, and 0.01% BSA.
3 uL of Sfp-PPTase enzyme (final concentration 15 nM) and 1 uL of substrate mixture (final concentration for rhodamine-CoA and BHQ-2-YbbR 5 uM and 12.5 uM, respectively) dispensed in columns 1, 2, 5 - 48. Columns 1 and 2 used to generate neutral control (uninhibited reaction)
Three uL of reagents, consisting of buffer (in columns 3 and 4 as negative control) and Sfp-PPTase (in columns 1, 2, 5 - 48) were dispensed into 1,536-well Greiner black solid bottom plate. Compounds (23 nL) were transferred via Kalypsys pintool equipped with 1,536-pin array. The plate was incubated for 15 min at room temperature, followed by the addition of 1 uL substrate to start the reaction. The plate was then centrifuged at 1000 rpm for 15 seconds, and the fluorescence intensity recorded on a ViewLux High-throughput CCD imager (Perkin-Elmer) using standard BODIPY optics (525 nm excitation and 598 nm emission). The plate was then incubated for 30 minutes, and a second read on the ViewLux was performed. The fluorescence intensity difference over the 30-minute period was used to calculate the respective reaction rate for each well.
Potency means the concentration at half of the fitted maximal effect.

SMILES | largest response in the series, negative = inhibition | Potency
O=C(CN1C(=O)c2ccccc2C1=O)NCc1ccc(C(=O)O)cc1 | 9.6% (inactive) | 
O=C(N/N=C/c1ccoc1)c1ccc(Cl)cc1Cl | 5.37% (inactive) | 
COc1ccc(C(=O)NC2CC(C)(C)NC(C)(C)C2)cc1OC | 0.887% (inactive) | 
Brc1ccccc1/C=N/Nc1nc2ccccc2o1 | -1.43% (inactive) | 
Cc1ccc(CNC(=O)C(=O)c2cn(CC(=O)N3CCOCC3)c3ccccc23)cc1 | 6.58% (inactive) | 
CCCCN(CC)C(=O)C1CCCN(S(=O)(=O)c2cccc3nsnc23)C1 (stereo not drawn) | 17.1% (inactive) | 
O=C(Nc1ccnn1C1CCN(Cc2cccc(OCCO)c2)CC1)C1CCCC1 | -0.971% (inactive) | 
CCOC(=O)N1CCN(C(=O)C2CCN(c3ncnc4c3sc3cccc(F)c34)CC2)CC1 | -3.49% (inactive) | 
C/C(=N\NC(=O)C(N)=O)c1ccc2c(c1)OCCO2 | -17.8% (inactive) | 
CCc1ccc(OCC(=O)NCC(c2ccc(Cl)cc2)N2CCCCC2)cc1 (stereo not drawn) | -3.22% (inactive) | 
Cc1cc(C)nc(N/N=C/c2ccncc2)n1 | -9.4% (inactive) | 
Cc1cc(S(=O)(=O)NC2CCCC2)ccc1-n1cnnn1 | 16.3% (inactive) | 
O=C1C(c2ccccn2)=[N+]([O-])c2ccccc21 |  | 56.2 µM (active)
CN(C)c1nc(Nc2ccc(Cl)c(Cl)c2)nc(N(C)C)n1 | 3.3% (inactive) | 
Nc1scc[n+]1Cc1cccc2cccnc12 | 17.3% (inactive) | 
CCOc1cc(NC(=O)Nc2ccccc2)c(OCC)cc1NC(=O)CC | 17.2% (inactive) | 
Cc1ccc(N2CC(C(=O)NCCS(=O)(=O)N3CCN(c4ccccc4)CC3)CC2=O)cc1 (stereo not drawn) | 5.68% (inactive) | 
COc1ccc(-c2c3c(=O)n(C)c(=O)n(C)c3cn2-c2cccc(OC)c2)cc1 | 3.62% (inactive) | 
Oc1c(C(c2ccccn2)N2CCOCC2)ccc2cccnc12 (stereo not drawn) |  | 35.5 µM (active)
O=C(Nc1cccc2ncccc12)C(Cl)(Cl)Cl | 5.72% (inactive) | 
COc1ccc(CS(=O)/C(Cl)=C(/Cl)C(=O)Nc2ccc(OC)nc2)cc1 (stereo not drawn) |  | 14.1 µM (active)
Cc1c(NC(=O)c2cc(-c3ccc(Br)cc3)on2)c(=O)n(-c2ccccc2)n1C | 2.71% (inactive) | 
COc1ccc(CCNC(=O)c2cnc(Cl)c(Cl)c2)cc1 | 9% (inactive) | 
Cn1c(=O)n(C)c2cc(S(=O)(=O)Nc3ccc(F)cc3)ccc21 | 7.57% (inactive) | 

SMILES | largest response in the series, negative = inhibition | Potency
COc1ccccc1Cc1nc(-c2ccc(C)cc2)no1 | -1.19% (inactive) | 
Cc1cc(C2=NNC(=Nc3ccc(S(=O)(=O)N4CCOCC4)cc3)SC2)c(C)n1CC1CCCO1 (stereo not drawn) |  | 22.4 µM (active)
NC(=O)c1c(NC(=O)CSc2nc(N)cc(=O)[nH]2)sc2c1CCCC2 | -28% (inactive) | 
COc1ccccc1N1CCN(C(=O)CCS(=O)(=O)c2ccc3c(c2)NC(=O)C(C)S3)CC1 (stereo not drawn) | 0.999% (inactive) | 
CCC(C)[C@H](NC(=O)N1c2ccccc2NC(=O)[C@@H]1C(C)C)C(=O)N[C@@H](Cc1ccccc1)C(=O)O (stereo partly drawn) | 13.4% (inactive) | 
Cc1ccc(S(=O)(=O)/N=C(/Nc2ccccn2)c2ccc(Cl)cc2)cc1 | -17.5% (inactive) | 
CCOc1ccccc1NC(=O)Cc1cccs1 | 13.9% (inactive) | 
Clc1ccc(N/N=C/c2cccs2)nn1 | -26.9% (inactive) | 
CC(C(=O)NC1CCS(=O)(=O)C1)N1C(=O)/C(=C/c2ccc(Cl)cc2)SC1=S (stereo not drawn) | -16.1% (inactive) | 
Cc1ccccc1NC(=O)Cn1cc(C(=O)C2CC2)c2ccccc21 | 16.6% (inactive) | 
COc1cc(/C=N/N2CCN(c3ccccc3)CC2)ccc1OC(C)=O | 16.9% (inactive) | 
COc1cccc(CNC(=O)C2CCCN(c3ncnc4c3nc3n4CCCCC3)C2)c1 (stereo not drawn) | 3.29% (inactive) | 
COC(=O)Cn1c(O)c(N=NC(=O)OC)c2ccccc21 | 4.81% (inactive) | 
COc1ccc(CN2C3CCCC2CC(NC(=O)c2cccc(F)c2)C3)cc1 (stereo not drawn) | 9.04% (inactive) | 
Cc1cc(=O)[nH]c(Nc2cccc(Br)c2)n1 | -3.95% (inactive) | 
O=C(/C=C/c1ccc(Cl)cc1Cl)NCc1ccco1 | -1.31% (inactive) | 
COc1cc2c(cc1OC)CN(CC(=O)Nc1ccc(F)cc1)CC2 | 2.33% (inactive) | 
CCSc1nc(-c2ccc(OC)cc2)cc(-c2ccc(OC)cc2)c1C#N | 4.06% (inactive) | 
COc1ccccc1N1CCN(C(=O)c2ccc(NC3=NC4CS(=O)(=O)CC4S3)cc2)CC1 (stereo not drawn) | 11.2% (inactive) | 
CC(=O)N1CC[n+]2c(-c3ccc([N+](=O)[O-])cc3)csc21 |  | 5.62 µM (active)
O=C(NNS(=O)(=O)c1ccc([N+](=O)[O-])cc1)C1CCCCC1 | 5.3% (inactive) | 
Cc1cccc(C)c1NC(=O)CSc1nc2c([nH]1)c(=O)n(C)c(=O)n2C | -3.14% (inactive) | 
O=C(Nc1cccc(-c2cccc(Cl)c2)c1)C1CCN(C2CCC2)CC1 | -24.2% (inactive) | 
COc1ccc(C2c3[nH]c4ccccc4c3C[C@H]3C(=O)N(CC(C)C)CC(=O)N23)c(OC)c1 (stereo partly drawn) | -0.0198% (inactive) | 

SMILES | largest response in the series, negative = inhibition | Potency
CC(NC(=O)CSc1nc2c(cc1C#N)CN(C)CC2)c1ccccc1 (stereo not drawn) |  | 56.2 µM (active)
NC(=O)CC(NC(=O)Cc1ccc(Br)cc1)c1ccc(NC2CC3CCC2C3)c([N+](=O)[O-])c1 (stereo not drawn) | 15.4% (inactive) | 
CC(=O)Nc1ccc(NC(=O)CSc2ncnc3c2cnn3Cc2ccccc2)cc1 | 13.9% (inactive) | 
CCNc1nc(-c2cc3ccccc3o2)cs1 | -14.8% (inactive) | 
Cc1ccc(N2C(=O)C3CC3C2=O)cc1 (stereo not drawn) | 15.7% (inactive) | 
COc1ccccc1N1CC(C(=O)Nc2nnc(SCC(=O)NCC3CCCO3)s2)CC1=O (stereo not drawn) |  | 50.1 µM (active)
CCC/C(C)=N\Nc1nc2c(c(=O)n(C)c(=O)n2C)n1C |  | 39.8 µM (active)
O=P(O)(O)OC[C@H](O)CO | 16.8% (inactive) | 
COc1ccc2c(c1)N(C)/C(=C1/SC(=S)N(NC(C)=O)C1=O)S2 | -12.7% (inactive) | 
CC1C(=O)Nc2ccccc2N1C(=O)c1ccc(F)cc1F (stereo not drawn) | 9.39% (inactive) | 
CC(C)c1ccc(NC(=O)[C@@H](NC(=O)N2CC(=O)Nc3ccccc32)C(C)C)cc1 | 4.22% (inactive) | 
CN1CCN(S(=O)(=O)c2ccc(NC(=S)NC(=O)C3CC3)cc2)CC1 | 22.5% (inactive) | 
COc1ccccc1C(=O)NN1C(=O)C2C3C=CC(O3)C2C1=O (stereo not drawn) |  | 56.2 µM (active)
CN(Cc1ccccc1)Cc1ccccc1F |  | 50.1 µM (active)
O=S(=O)(Nc1ccccc1)c1ccc(NS(=O)(=O)c2cccs2)cc1 | 16.9% (inactive) | 
CCCSc1nc2sc3c(c2c(=O)n1-c1ccc(OC)cc1)CCN(C)C3 | -7.59% (inactive) | 
O=C(NC(=S)NC1CCS(=O)(=O)C1)c1cccc([N+](=O)[O-])c1 (stereo not drawn) | -2.6% (inactive) | 
S=C(Nc1cccc(Cl)c1)Nc1ccc2c(c1)OCCO2 | -5.75% (inactive) | 
NS(=O)(=O)c1cccc(NC(=O)CSc2nc3ccccc3n2-c2ccccc2)c1 |  | 79.4 µM (active)
CCN(CC(=O)Nc1ccc(S(=O)(=O)N2CCCC2)cc1)CC(=O)Nc1cccc(OC)c1 |  | 79.4 µM (active)
CC(C)c1ccc(NC(=S)NNc2ccc(Cl)c(C(=O)O)c2)cc1 | -24.2% (inactive) | 
Cc1cc(C)c2oc(C(=O)Nc3ccc(S(=O)(=O)Nc4nccc(C)n4)cc3)cc(=O)c2c1 | 13.2% (inactive) | 
CCOC(=O)CC1(NC(=O)c2cc(COc3cncc(Cl)c3)on2)CCCCC1 | -1.1% (inactive) | 
CC(C)c1nc(CNC(=O)CC2C(=O)NCCN2Cc2cccc(F)c2F)cs1 (stereo not drawn) | 7.23% (inactive) | 

SMILES | largest response in the series, negative = inhibition | Potency
C=CCc1cccc(/C=N/NC(=O)COc2ccc(-n3cnnn3)cc2)c1O | 15.1% (inactive) | 
c1ccc2cc3c(NCCN4CCOCC4)ccnc3cc2c1 | -20.1% (inactive) | 
CCC(NC(=O)c1ccccc1NC(=O)c1ccccc1)C(=O)NNC(=O)CSc1nc2ccccc2o1 (stereo not drawn) | -1.67% (inactive) | 
Cc1ccc(NS(=O)(=O)c2ccc(-c3ccc(=O)[nH]n3)o2)c(C)c1 | 23.5% (inactive) | 
COc1ccc(C(=O)n2nc(C)c(Br)c2C)cc1OC | 16.8% (inactive) | 
CCCCc1nc(SCC(=O)Nc2nnc(C(C)C)s2)n[nH]1 | 2.56% (inactive) | 
CCc1ccccc1NC(=O)[C@@H]1CCC(=O)N1C1OC(=O)c2c1ccc(OC)c2OC (stereo partly drawn) | 9.06% (inactive) | 
COc1ccc(S(=O)(=O)N2CCC(C(=O)N3CCCC3)CC2)cc1C | 9.47% (inactive) | 
N#Cc1ccccc1-n1c(N)c(C(=O)N2CCCC2)sc1=S |  | 25.1 µM (active)
COc1ccccc1NC(=O)[C@H](COCc1ccccc1)NC(=O)OC(C)(C)C | 14.9% (inactive) | 
CC(C)NC(=O)c1ccc(Cl)cc1Cl | 26.8% (inactive) | 
O=C(NCc1ccccn1)c1ccc2nc(-c3ccco3)c(-c3ccco3)nc2c1 |  | 14.1 µM (active)
COc1cc(CN2CC(C)CC(C)C2)cc([N+](=O)[O-])c1O (stereo not drawn) | -8.11% (inactive) | 
Cc1cccc(-c2cc(=O)c3cc(C)ccc3o2)c1 |  | 3.55 µM (active)
O=C(NC1CCCCCCC1)c1cccs1 | -20.5% (inactive) | 
CCOC(=O)c1[nH]c2c(c1-c1ccccc1)C(=O)CC(c1ccc(Cl)cc1)C2 (stereo not drawn) | 5.24% (inactive) | 
N#CC1=C(N)Oc2[nH]c(=S)[nH]c(=O)c2C12C(=O)Nc1ccccc12 (stereo not drawn) |  | 39.8 µM (active)
CCc1c(C)sc(NC(=O)c2cccs2)c1C(N)=O |  | 14.1 µM (active)
Cc1ccc2c(N)c(C(=O)c3ccccc3)sc2n1 | -25.4% (inactive) | 
O=C(O)CCC(=O)N(Cc1ccccc1)Cc1ccccc1 | 17.6% (inactive) | 
Cc1ccc(SC(CC(=O)c2ccc(C(C)(C)C)cc2)C(=O)O)cc1 (stereo not drawn) |  | 28.2 µM (active)
